# ± gives the standard deviation of the averaged measurements. About 5,400 targets were measured; listed, in parts, are those with the largest changes and a random draw of the rest.
# Compound: Nc1nc2c(ncn2[C@@H]2O[C@H](COP(=O)(O)OP(=O)(O)OP(=O)(O)O)[C@@H](O)[C@H]2O)c(=O)[nH]1 [guanosine triphosphate]
# Assay: NP40-soluble protein abundance relative to vehicle (solubility fold change) (ratio); higher = more soluble protein in presence of GTP
# Summary of the method: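 Across three independent experiments, values are fold changes against the detergent-processed vehicle for each replicate, based on vsn-normalised intensities. The samples were Jurkat crude lysate treated with eight concentrations (0.1 to 10 mM) for 10 min at room temperature and then 3 min at 37 °C. Lysate was solubilised with 0.8% NP40 and benzonase, ultracentrifuged, and the supernatant analysed by TMT-labelled LC-MS/MS.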
# UniProt O43615, sequence (O43615 whole entry): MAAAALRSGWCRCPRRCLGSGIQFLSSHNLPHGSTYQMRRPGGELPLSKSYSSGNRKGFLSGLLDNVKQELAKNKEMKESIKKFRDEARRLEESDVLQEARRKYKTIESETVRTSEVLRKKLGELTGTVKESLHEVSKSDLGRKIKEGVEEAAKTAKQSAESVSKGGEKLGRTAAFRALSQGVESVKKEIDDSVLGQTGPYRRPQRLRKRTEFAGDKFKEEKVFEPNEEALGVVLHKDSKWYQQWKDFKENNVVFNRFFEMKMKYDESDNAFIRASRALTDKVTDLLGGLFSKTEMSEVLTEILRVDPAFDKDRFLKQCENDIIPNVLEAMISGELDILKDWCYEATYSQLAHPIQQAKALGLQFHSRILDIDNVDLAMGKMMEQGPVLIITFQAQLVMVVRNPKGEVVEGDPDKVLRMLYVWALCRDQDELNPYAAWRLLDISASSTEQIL
# UniProt O60281, sequence (O60281 whole entry, one chain of several): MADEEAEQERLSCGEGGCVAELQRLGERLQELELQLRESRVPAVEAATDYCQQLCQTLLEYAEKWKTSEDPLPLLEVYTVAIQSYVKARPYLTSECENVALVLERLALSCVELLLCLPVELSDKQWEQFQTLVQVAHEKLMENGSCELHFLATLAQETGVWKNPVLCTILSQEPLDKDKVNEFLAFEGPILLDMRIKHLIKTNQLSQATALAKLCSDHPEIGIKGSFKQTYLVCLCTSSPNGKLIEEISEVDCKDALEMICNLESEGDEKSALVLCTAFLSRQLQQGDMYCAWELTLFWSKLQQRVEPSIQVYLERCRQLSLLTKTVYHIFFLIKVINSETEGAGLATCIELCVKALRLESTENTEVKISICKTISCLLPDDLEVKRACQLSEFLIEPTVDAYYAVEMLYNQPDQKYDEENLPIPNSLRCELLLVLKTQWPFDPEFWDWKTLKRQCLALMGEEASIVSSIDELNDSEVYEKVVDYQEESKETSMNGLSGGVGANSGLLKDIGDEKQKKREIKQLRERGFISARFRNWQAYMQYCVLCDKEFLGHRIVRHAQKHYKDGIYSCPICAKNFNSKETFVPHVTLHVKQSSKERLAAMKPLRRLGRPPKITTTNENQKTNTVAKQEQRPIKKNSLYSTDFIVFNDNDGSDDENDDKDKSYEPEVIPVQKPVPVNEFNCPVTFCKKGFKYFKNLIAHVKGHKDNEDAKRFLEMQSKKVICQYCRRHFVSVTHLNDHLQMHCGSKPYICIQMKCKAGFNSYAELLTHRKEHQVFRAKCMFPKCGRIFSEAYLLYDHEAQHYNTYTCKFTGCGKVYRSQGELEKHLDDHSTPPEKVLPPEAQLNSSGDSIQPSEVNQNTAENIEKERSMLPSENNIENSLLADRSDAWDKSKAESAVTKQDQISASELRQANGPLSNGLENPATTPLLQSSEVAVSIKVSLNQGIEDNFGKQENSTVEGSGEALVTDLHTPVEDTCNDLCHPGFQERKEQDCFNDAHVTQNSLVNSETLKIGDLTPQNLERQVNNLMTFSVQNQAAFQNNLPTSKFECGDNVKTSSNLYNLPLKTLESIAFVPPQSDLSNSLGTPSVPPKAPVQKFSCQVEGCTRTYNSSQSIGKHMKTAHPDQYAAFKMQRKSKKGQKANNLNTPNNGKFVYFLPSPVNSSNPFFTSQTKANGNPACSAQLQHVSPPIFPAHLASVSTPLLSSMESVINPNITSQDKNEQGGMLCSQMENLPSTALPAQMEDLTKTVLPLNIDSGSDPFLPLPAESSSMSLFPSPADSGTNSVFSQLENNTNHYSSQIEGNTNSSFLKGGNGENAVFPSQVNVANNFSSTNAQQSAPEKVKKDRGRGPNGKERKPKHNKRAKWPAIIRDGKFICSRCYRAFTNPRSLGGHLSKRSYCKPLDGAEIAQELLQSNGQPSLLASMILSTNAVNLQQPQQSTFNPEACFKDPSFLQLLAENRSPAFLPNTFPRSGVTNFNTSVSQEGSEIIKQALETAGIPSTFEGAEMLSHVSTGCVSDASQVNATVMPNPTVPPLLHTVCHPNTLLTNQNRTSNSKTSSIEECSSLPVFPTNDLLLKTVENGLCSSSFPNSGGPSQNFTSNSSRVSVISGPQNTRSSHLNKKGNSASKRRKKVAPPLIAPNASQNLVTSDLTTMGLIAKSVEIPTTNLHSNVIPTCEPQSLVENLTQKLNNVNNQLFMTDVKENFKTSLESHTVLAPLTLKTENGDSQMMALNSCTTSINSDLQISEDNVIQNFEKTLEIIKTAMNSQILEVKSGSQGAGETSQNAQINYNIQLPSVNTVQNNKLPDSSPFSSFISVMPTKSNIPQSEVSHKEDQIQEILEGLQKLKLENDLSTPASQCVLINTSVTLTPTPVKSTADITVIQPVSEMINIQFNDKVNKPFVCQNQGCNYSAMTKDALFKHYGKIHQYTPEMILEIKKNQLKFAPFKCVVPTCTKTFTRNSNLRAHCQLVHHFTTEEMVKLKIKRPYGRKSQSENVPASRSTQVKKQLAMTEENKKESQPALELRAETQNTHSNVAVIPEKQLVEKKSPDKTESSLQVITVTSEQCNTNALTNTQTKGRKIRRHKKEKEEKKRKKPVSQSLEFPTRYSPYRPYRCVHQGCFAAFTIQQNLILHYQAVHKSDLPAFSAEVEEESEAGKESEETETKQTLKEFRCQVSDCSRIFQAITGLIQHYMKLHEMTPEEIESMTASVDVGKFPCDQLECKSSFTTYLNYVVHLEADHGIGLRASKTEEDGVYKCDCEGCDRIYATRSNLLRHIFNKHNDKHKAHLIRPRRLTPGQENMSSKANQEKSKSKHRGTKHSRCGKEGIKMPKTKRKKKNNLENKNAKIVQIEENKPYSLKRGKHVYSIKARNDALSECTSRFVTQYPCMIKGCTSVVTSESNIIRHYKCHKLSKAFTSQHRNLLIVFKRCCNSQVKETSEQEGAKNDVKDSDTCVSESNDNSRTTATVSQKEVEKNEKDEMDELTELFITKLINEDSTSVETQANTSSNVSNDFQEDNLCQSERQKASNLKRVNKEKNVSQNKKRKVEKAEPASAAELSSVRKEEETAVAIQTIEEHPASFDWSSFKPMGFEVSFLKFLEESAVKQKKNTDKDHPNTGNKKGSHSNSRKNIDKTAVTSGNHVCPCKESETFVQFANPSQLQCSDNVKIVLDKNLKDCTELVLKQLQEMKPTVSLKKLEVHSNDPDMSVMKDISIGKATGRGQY
# UniProt O60830, sequence (O60830 whole entry, one chain of several): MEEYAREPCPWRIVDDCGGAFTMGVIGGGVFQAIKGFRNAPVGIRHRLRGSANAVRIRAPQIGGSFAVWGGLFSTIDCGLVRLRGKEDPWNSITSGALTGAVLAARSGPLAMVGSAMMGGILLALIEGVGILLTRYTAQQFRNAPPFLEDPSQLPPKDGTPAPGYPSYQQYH
# UniProt P23246, sequence (P23246 whole entry): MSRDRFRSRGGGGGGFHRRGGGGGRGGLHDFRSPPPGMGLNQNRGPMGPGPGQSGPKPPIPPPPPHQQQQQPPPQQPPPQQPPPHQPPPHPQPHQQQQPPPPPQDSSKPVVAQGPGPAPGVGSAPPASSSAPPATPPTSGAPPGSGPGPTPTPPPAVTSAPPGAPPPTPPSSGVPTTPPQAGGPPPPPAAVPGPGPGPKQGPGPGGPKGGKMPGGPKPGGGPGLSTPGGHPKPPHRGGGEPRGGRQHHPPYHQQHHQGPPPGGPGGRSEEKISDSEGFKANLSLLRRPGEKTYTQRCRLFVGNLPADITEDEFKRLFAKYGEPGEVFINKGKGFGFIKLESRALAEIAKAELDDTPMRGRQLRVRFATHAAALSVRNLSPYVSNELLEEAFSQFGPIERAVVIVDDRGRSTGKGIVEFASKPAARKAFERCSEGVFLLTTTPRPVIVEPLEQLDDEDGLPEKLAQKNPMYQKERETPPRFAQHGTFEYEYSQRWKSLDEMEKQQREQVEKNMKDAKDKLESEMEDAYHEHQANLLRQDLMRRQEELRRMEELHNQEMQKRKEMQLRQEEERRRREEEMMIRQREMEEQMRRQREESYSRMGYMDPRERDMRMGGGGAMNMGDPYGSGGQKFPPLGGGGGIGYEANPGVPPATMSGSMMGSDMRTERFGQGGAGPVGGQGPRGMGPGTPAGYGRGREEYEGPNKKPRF
# UniProt O95644, sequence (O95644 whole entry): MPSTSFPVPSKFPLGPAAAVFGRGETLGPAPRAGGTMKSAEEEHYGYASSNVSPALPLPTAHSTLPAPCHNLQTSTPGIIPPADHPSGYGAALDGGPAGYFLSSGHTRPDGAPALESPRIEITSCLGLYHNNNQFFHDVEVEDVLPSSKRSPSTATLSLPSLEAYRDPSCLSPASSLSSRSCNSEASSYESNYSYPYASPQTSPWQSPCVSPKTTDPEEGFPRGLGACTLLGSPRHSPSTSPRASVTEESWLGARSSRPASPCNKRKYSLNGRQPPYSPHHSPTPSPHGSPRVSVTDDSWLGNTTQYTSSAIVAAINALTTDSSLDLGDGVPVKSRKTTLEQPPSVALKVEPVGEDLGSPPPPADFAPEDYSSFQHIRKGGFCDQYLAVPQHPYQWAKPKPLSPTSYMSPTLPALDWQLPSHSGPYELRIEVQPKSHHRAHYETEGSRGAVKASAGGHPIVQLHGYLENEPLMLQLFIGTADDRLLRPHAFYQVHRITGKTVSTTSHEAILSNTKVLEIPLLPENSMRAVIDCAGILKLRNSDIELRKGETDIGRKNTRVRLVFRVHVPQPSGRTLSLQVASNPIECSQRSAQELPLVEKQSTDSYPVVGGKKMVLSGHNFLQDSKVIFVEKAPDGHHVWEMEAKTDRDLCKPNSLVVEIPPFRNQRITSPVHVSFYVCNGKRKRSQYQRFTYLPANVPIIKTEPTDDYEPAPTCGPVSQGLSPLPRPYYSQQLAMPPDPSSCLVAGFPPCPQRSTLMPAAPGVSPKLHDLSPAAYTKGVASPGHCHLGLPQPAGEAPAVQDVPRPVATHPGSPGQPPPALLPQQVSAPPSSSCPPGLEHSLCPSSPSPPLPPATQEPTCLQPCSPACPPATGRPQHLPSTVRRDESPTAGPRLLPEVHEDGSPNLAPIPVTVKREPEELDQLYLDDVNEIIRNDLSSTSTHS
Target,NP40-soluble protein abundance (concentration: 0.1mM),NP40-soluble protein abundance (concentration: 0.5mM),NP40-soluble protein abundance (concentration: 1mM),NP40-soluble protein abundance (concentration: 2mM),NP40-soluble protein abundance (concentration: 4mM),NP40-soluble protein abundance (concentration: 6mM),NP40-soluble protein abundance (concentration: 8mM),NP40-soluble protein abundance (concentration: 10mM)
UniProt O43399|O43399-5|O43399-7,0.814 ± 0.11,0.76 ± 0.039,1 ± 0.15,0.946 ± 0.028,0.91 ± 0.03,0.916 ± 0.033,0.875 ± 0.16,1.08 ± 0.15
TGFB1 (UniProt P01137),0.926 ± 0.072,1.02 ± 0.11,0.908 ± 0.091,0.961 ± 0.092,0.987 ± 0.055,0.958 ± 0.088,0.896 ± 0.11,0.968 ± 0.14
UniProt O60861|O60861-1|O60861-4,1 ± 0.02,1.01 ± 0.071,1.01 ± 0.047,0.94 ± 0.063,0.935 ± 0.035,0.929 ± 0.04,0.978 ± 0.046,0.888 ± 0.06
PYGB (UniProt P11216),1.11 ± 0.12,1.19 ± 0.21,1.2 ± 0.28,1.45 ± 0.5,1.71 ± 0.63,1.78 ± 0.69,1.75 ± 0.61,1.79 ± 0.67
HIST1H1C (UniProt P16403),0.984 ± 0.038,1.11 ± 0.074,1.18 ± 0.072,1.22 ± 0.048,1.23 ± 0.096,1.38 ± 0.074,1.26 ± 0.1,1.78 ± 0.15
UniProt P23025|F2Z2T2,1.07 ± 0.044,1.08 ± 0.049,1.21 ± 0.054,1.02 ± 0.1,1.05 ± 0.074,1.08 ± 0.14,1.12 ± 0.028,1.08 ± 0.097
HMGN2 (UniProt P05204),0.992 ± 0.2,1 ± 0.14,1.31 ± 0.23,1.46 ± 0.35,1.5 ± 0.11,1.89 ± 0.35,1.7 ± 0.41,2.68 ± 0.3
UniProt P06239|P06239-3,1.013 ± 0.0087,1.04 ± 0.034,0.994 ± 0.022,1 ± 0.032,1 ± 0.023,0.963 ± 0.015,0.929 ± 0.026,0.919 ± 0.039
UniProt P27824|P27824-2,0.965 ± 0.034,1 ± 0.013,0.95 ± 0.04,0.928 ± 0.048,0.883 ± 0.061,0.922 ± 0.06,0.906 ± 0.035,0.896 ± 0.051
UniProt P50395|Q5SX86,0.966 ± 0.022,0.999 ± 0.023,0.916 ± 0.02,0.899 ± 0.0095,0.882 ± 0.012,0.89 ± 0.017,0.859 ± 0.04,0.829 ± 0.057
UniProt P06729,0.895 ± 0.023,0.902 ± 0.035,0.912 ± 0.02,0.88 ± 0.072,0.852 ± 0.038,0.89 ± 0.053,0.893 ± 0.036,0.903 ± 0.039
ZBTB24 (UniProt O43167),1.09 ± 0.18,1.09 ± 0.2,1.02 ± 0.21,1.05 ± 0.2,1.06 ± 0.24,0.976 ± 0.11,1 ± 0.053,1.08 ± 0.14
UniProt O43865,0.969 ± 0.025,0.99 ± 0.044,0.959 ± 0.057,0.944 ± 0.025,0.914 ± 0.021,0.955 ± 0.029,0.973 ± 0.056,0.98 ± 0.047
GNL1 (UniProt P36915),1.05 ± 0.023,1.03 ± 0.019,0.972 ± 0.033,0.95 ± 0.015,0.9647 ± 0.0095,0.944 ± 0.02,0.959 ± 0.045,0.906 ± 0.061
RBM34 (UniProt P42696),1.08 ± 0.0039,1.05 ± 0.034,1.14 ± 0.028,1.23 ± 0.065,1.41 ± 0.066,1.57 ± 0.12,1.68 ± 0.12,1.83 ± 0.066
UniProt P00387|P00387-2|P00387-3,1.11 ± 0.13,1.1 ± 0.14,0.945 ± 0.11,0.947 ± 0.15,0.938 ± 0.14,0.925 ± 0.14,0.882 ± 0.1,0.853 ± 0.14
UniProt O60830|O60830-2|V9GYS0,1.82 ± 0.63,1 ± 0.039,0.957 ± 0.15,1.01 ± 0.13,1 ± 0.11,0.969 ± 0.13,0.942 ± 0.051,0.955 ± 0.045
UniProt P51532|P51532-2|P51532-3|P51532-4|P51532-5|Q9HBD4,1.016 ± 0.0073,1.07 ± 0.045,1.1 ± 0.083,1.15 ± 0.13,1.19 ± 0.15,1.2 ± 0.17,1.24 ± 0.23,1.21 ± 0.21
ARPC1B (UniProt O15143),1 ± 0.045,1.04 ± 0.056,0.933 ± 0.034,0.942 ± 0.062,0.928 ± 0.056,0.948 ± 0.04,0.923 ± 0.017,0.887 ± 0.012
J3KNV1|O60281|O60281-2 (UniProt O60281),1.06 ± 0.041,1.05 ± 0.095,1.12 ± 0.066,1.09 ± 0.13,1.02 ± 0.051,1.04 ± 0.15,1.07 ± 0.057,1.05 ± 0.036

Target,NP40-soluble protein abundance (concentration: 0.1mM),NP40-soluble protein abundance (concentration: 0.5mM),NP40-soluble protein abundance (concentration: 1mM),NP40-soluble protein abundance (concentration: 2mM),NP40-soluble protein abundance (concentration: 4mM),NP40-soluble protein abundance (concentration: 6mM),NP40-soluble protein abundance (concentration: 8mM),NP40-soluble protein abundance (concentration: 10mM)
UniProt O60488|O60488-2|D6RD96,1.02 ± 0.028,1.08 ± 0.053,0.9363 ± 0.0046,0.939 ± 0.066,0.908 ± 0.045,0.905 ± 0.049,0.894 ± 0.039,0.843 ± 0.086
UniProt P38159|P38159-2,1.02 ± 0.048,1.02 ± 0.027,1.18 ± 0.036,1.29 ± 0.043,1.47 ± 0.052,1.65 ± 0.1,1.8 ± 0.15,2.04 ± 0.32
GM2A (UniProt P17900),0.851 ± 0.015,0.931 ± 0.022,0.876 ± 0.013,0.923 ± 0.1,0.853 ± 0.042,0.859 ± 0.013,0.856 ± 0.12,0.927 ± 0.067
EEF2K (UniProt O00418),0.988 ± 0.074,1.01 ± 0.058,0.944 ± 0.02,0.954 ± 0.044,0.913 ± 0.028,0.951 ± 0.052,0.949 ± 0.068,0.941 ± 0.039
TIMM44 (UniProt O43615),0.992 ± 0.035,0.989 ± 0.041,0.993 ± 0.057,0.946 ± 0.058,0.954 ± 0.09,0.914 ± 0.082,0.946 ± 0.058,0.93 ± 0.064
H7BYN4|Q02241|Q02241-2|Q02241-3 (UniProt Q02241),1.1 ± 0.048,1.03 ± 0.036,1.0707 ± 0.00082,1.09 ± 0.021,1.114 ± 0.0076,1.13 ± 0.046,1.12 ± 0.084,1.09 ± 0.041
H7C0Q6|Q9C037|Q9C037-2|Q9C037-3 (UniProt Q9C037),1.08 ± 0.076,1.037 ± 0.0073,1.03 ± 0.068,0.998 ± 0.052,0.968 ± 0.069,0.981 ± 0.063,0.979 ± 0.07,0.918 ± 0.074
UniProt O94964-2|O94964|O94964-4|X6R3R3,1.05 ± 0.11,0.998 ± 0.13,1.139 ± 0.011,1.07 ± 0.025,1.09 ± 0.047,1.03 ± 0.037,1.12 ± 0.072,0.994 ± 0.041
HIST1H1B (UniProt P16401),0.956 ± 0.023,0.937 ± 0.02,1.09 ± 0.037,1.15 ± 0.014,1.22 ± 0.042,1.272 ± 0.012,1.22 ± 0.039,1.73 ± 0.19
FXR2 (UniProt P51116),1.08 ± 0.054,1.13 ± 0.081,1.27 ± 0.064,1.51 ± 0.14,1.8 ± 0.22,1.97 ± 0.25,2.13 ± 0.29,2.23 ± 0.35
UniProt O95644|O95644-10|O95644-11|O95644-2|O95644-3|O95644-4|O95644-5|O95644-6|O95644-8,1.01 ± 0.2,1.07 ± 0.094,1.25 ± 0.18,1.37 ± 0.17,1.31 ± 0.29,1.34 ± 0.19,1.17 ± 0.053,1.34 ± 0.3
J3KNZ9 (UniProt Q9HAH7),1.01 ± 0.12,0.933 ± 0.095,0.978 ± 0.056,0.984 ± 0.061,0.971 ± 0.051,1.01 ± 0.05,1.02 ± 0.015,1.01 ± 0.061
SFPQ (UniProt P23246),0.998 ± 0.053,0.989 ± 0.086,1.03 ± 0.13,1.23 ± 0.14,1.61 ± 0.22,1.85 ± 0.28,2 ± 0.35,2.04 ± 0.36
UniProt O15260|O15260-2|Q5T8U5,1.13 ± 0.021,1.03 ± 0.05,1.05 ± 0.022,1.01 ± 0.07,1.04 ± 0.074,0.956 ± 0.055,1.03 ± 0.044,0.953 ± 0.03
LGALS1 (UniProt P09382),0.889 ± 0.036,0.886 ± 0.037,0.885 ± 0.042,0.789 ± 0.055,0.813 ± 0.11,0.822 ± 0.067,0.821 ± 0.03,0.809 ± 0.055
UniProt O75400|O75400-2|O75400-3,1.02 ± 0.05,1.11 ± 0.036,1.23 ± 0.083,1.25 ± 0.076,1.37 ± 0.21,1.52 ± 0.24,1.81 ± 0.37,1.89 ± 0.41
TIMM23 (UniProt O14925),0.979 ± 0.016,0.902 ± 0.037,0.856 ± 0.016,0.892 ± 0.02,0.904 ± 0.043,0.877 ± 0.026,0.838 ± 0.046,0.898 ± 0.042
UniProt P27540|P27540-2|P27540-4,0.978 ± 0.071,0.957 ± 0.12,0.957 ± 0.027,0.982 ± 0.11,1.02 ± 0.023,0.961 ± 0.055,0.961 ± 0.059,0.927 ± 0.027
UniProt P48634|P48634-2|P48634-3,1.07 ± 0.034,1.06 ± 0.0091,1.19 ± 0.1,1.27 ± 0.03,1.42 ± 0.062,1.52 ± 0.096,1.7 ± 0.19,1.84 ± 0.28
